Reference: the supplement of paper PMC6555819

How the values were obtained:
Assay in all cases: PBM binding z-score (relative to random genomic background probes); higher = stronger binding; sequences stand for … in GC…GCGATTGACAGCGTAGAATGAAGG
[1] = tested on: FXR:RXRa (NR concentration 270 nM, RXRa partner concentration 90 nM)
How it was run: (§1)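 Each nuclear receptor dimer, without ligand, was incubated for 1 h on custom Agilent 4×180K protein-binding microarrays. Binding was detected with antibodies against each partner (one per run), and scanned fluorescence was regression-normalized. The binding z-scores are referenced to random human genomic background probes.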

[2] = tested on: LXRa:RXRa (NR concentration 270 nM, RXRa partner concentration 90 nM)
How it was run: as §1

[3] = tested on: LXRa homodimer (NR concentration 270 nM)
How it was run: as §1

[4] = tested on: LXRb:RXRa (NR concentration 270 nM, RXRa partner concentration 90 nM)
How it was run: as §1

[5] = tested on: LXRb homodimer (NR concentration 270 nM)
How it was run: as §1

[6] = tested on: PPARa:RXRa (NR concentration 270 nM, RXRa partner concentration 90 nM)
How it was run: as §1

[7] = tested on: PPARg:RXRa (NR concentration 180 nM, RXRa partner concentration 90 nM)
How it was run: as §1

[8] = tested on: PPARg:RXRa 270nM:90nM, anti-RXR (NR concentration 270 nM, RXRa partner concentration 90 nM)
How it was run: as §1

[9] = tested on: PPARg:RXRa 30nM:10nM, anti-RXR (NR concentration 30 nM, RXRa partner concentration 10 nM)
How it was run: as §1

[10] = tested on: PPARg:RXRa 90nM:30nM, anti-RXR (NR concentration 90 nM, RXRa partner concentration 30 nM)
How it was run: as §1

[11] = tested on: PPARg:RXRa DBDmut IVT, anti-RXR (DBD mutation: RXRa K156A/R161A, NR concentration 270 nM, RXRa partner concentration 90 nM)
How it was run: as §1

[12] = tested on: PPARg:RXRa IVT, anti-PPARg (NR concentration 270 nM, RXRa partner concentration 90 nM)
How it was run: as §1

[13] = tested on: PPARg DBDmut:RXRa IVT, anti-PPARg (DBD mutation: PPARg1 K132A/R137A, NR concentration 270 nM, RXRa partner concentration 90 nM)
How it was run: as §1

[14] = tested on: PPARg DBDmut IVT, anti-PPARg (DBD mutation: PPARg1 K132A/R137A, NR concentration 270 nM)
How it was run: as §1

[15] = tested on: PPARg homodimer (NR concentration 180 nM)
How it was run: as §1

[16] = tested on: PXR:RXRa (NR concentration 270 nM, RXRa partner concentration 90 nM)
How it was run: as §1

[17] = tested on: PXR homodimer (NR concentration 270 nM)
How it was run: as §1

[18] = tested on: RARa:RXR (NR concentration 270 nM, RXRa partner concentration 90 nM)
How it was run: as §1

[19] = tested on: RARa homodimer (NR concentration 270 nM)
How it was run: as §1

[20] = tested on: RARb:RXRa (NR concentration 270 nM, RXRa partner concentration 90 nM)
How it was run: as §1

Row | Sequence | PBM binding z-score [1] | PBM binding z-score [2] | PBM binding z-score [3] | PBM binding z-score [4] | PBM binding z-score [5] | PBM binding z-score [6] | PBM binding z-score [7] | PBM binding z-score [8] | PBM binding z-score [9] | PBM binding z-score [10] | PBM binding z-score [11] | PBM binding z-score [12] | PBM binding z-score [13] | PBM binding z-score [14] | PBM binding z-score [15] | PBM binding z-score [16] | PBM binding z-score [17] | PBM binding z-score [18] | PBM binding z-score [19] | PBM binding z-score [20]
1 | AATACAGAGTCACTAGGCCAGAGTAGGTACGAAT | -0.115 | -0.0616 | -0.358 | -0.555 | -0.252 | 0.626 | 1.31 | 0.617 | 0.184 | 0.718 | 0.648 | 1.74 | 1.31 | 0.135 | 0.238 | -0.343 | -0.0346 | -0.415 | 0.249 | 0.141
2 | GCTTGTAGATCAGGGTTAAGAAAGACTAAGCTAA | 0.433 | 0.899 | -0.568 | 0.723 | -0.466 | 1.55 | 0.746 | 1.1 | 0.497 | 0.871 | 0.93 | 0.657 | -0.0573 | -0.809 | 0.18 | 0.366 | -0.121 | 0.69 | -0.311 | 0.352
3 | CCTCCTGGGCCATCAGGTCATTGATATCAACGTT | 1.24 | 0.991 | 0.788 | 1.31 | 0.0311 | 1.73 | 0.38 | 1.29 | -0.255 | 0.67 | 0.202 | 1.81 | -1.18 | -0.736 | 0.643 | 1.34 | 0.852 | 2.16 | -0.969 | 1.99
4 | CGTACGAGGGCATGAGTTGATAGCAAATGCCGAT | 0.342 | 0.419 | -0.557 | 0.284 | -0.608 | 1.23 | 1.11 | 1.07 | 0.157 | 0.878 | 1.2 | 1.22 | -0.964 | -0.327 | 0.331 | 0.557 | 0.0171 | 0.533 | -0.662 | 2.01
5 | CCTGCTAGGTCAATGGTCAGCTACAGCAGCTCGC | 3.03 | 2.08 | -0.0038 | 1.55 | -0.217 | 2.98 | 4.03 | 5.1 | 2.52 | 4.92 | 4.55 | 3.95 | -0.354 | -0.419 | 1.53 | 1.04 | -0.299 | 1.64 | -0.404 | 3.58
6 | CCGACTGGGGCAAAGGATACCATACTCAGTACGA | -0.424 | -0.501 | -0.0956 | -0.347 | -1.05 | 1.32 | 4.4 | 5.19 | 3.28 | 5.31 | 3.85 | 3.35 | -0.00815 | -0.219 | 0.339 | -0.407 | -0.363 | -0.246 | -0.215 | 0.425
7 | AGAACGAGGGCACTGAGTTGATAGCACGGGTGGC | 0.0718 | -0.082 | -0.301 | -0.236 | -0.887 | 1.52 | 1.5 | 1.04 | 0.0133 | 0.347 | 3.56 | 2.9 | 0.453 | 0.196 | 0.00559 | 1.21 | 4.15 | 0.453 | -0.261 | 2.09
8 | TCTGTTAGGTCAACGATGGTCAGCTAATCTGCTA | 4.02 | 3.8 | 0.814 | 2.6 | 1.88 | 3.76 | 2.17 | 3.13 | 3.15 | 3.12 | 3.53 | 4 | 2.9 | 2.09 | 2.86 | 2.43 | 0.247 | 3.28 | 1.58 | 4.37
9 | CCTTACGGGTCACGAGGTTATAGGACGACGAGCG | 6.8 | 4.66 | 0.193 | 3.75 | -0.117 | 5.93 | 7.51 | 6.72 | 3.51 | 5.65 | 4.3 | 5.38 | 1.39 | 0.939 | 1.95 | 4.53 | 0.176 | 5.99 | 1.17 | 4.56
